This note sets out measurements from PubChem BioAssay AID1159580 (chemical genetic matrix, 2015).

A short description of the experiment: chemical genetic growth profiling, strain panel (AID 1159580).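 Also: tested at 20 µM; growth read once vehicle control cultures reached saturation at 30 °C; 1 = growth at the plate median or of vehicle wells; lower values mean less growth of the strain.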 Conditions: growth OD.
Setting [1] is: S. cerevisiae deletion strains, locus YAL013W, strain DEP1, hits give low values.
Setting [2] is: S. cerevisiae deletion strains, locus YAL040C, strain CLN3, hits give low values.
The mark [3] stands for this setting: S. cerevisiae deletion strains, locus YCL061C, strain MRC1 (second series), hits give low values.
[4] abbreviates: S. cerevisiae deletion strains, locus YDR150W, strain NUM1, hits give low values.
Setting [5] is: S. cerevisiae deletion strains, locus YDR363W, strain ESC2, hits give low values.
The mark [6] stands for this setting: S. cerevisiae deletion strains, locus YER002W, strain NOP16, hits give low values.
[7] abbreviates: S. cerevisiae deletion strains, locus YNL175C, strain NOP13, hits give low values.
Setting [8] is: S. cerevisiae deletion strains, locus YNL197C, strain WHI3, hits give low values.
Where [9] appears, read: S. cerevisiae deletion strains, locus YNL224C, strain SQS1, hits give low values.
[10] abbreviates: S. cerevisiae deletion strains, locus YNL322C, strain KRE1, hits give low values.
Setting [11] is: S. cerevisiae deletion strains, locus YOR083W, strain WHI5 (second series), hits give low values.
Setting [12] is: S. cerevisiae deletion strains, locus YPL055C, strain LGE1, hits give low values.
The mark [13] stands for this setting: S. cerevisiae deletion strains, locus YPL241C, strain CIN2, hits give low values.
[14] abbreviates: S. cerevisiae deletion strains, locus YGR229C, strain SMI1, hits give low values.
Where [15] appears, read: S. cerevisiae deletion strains, locus YJR075W, strain HOC1, hits give low values.
Where [16] appears, read: S. cerevisiae deletion strains, locus YMR263W, strain SAP30, hits give low values.
The mark [17] stands for this setting: S. cerevisiae deletion strains, locus YMR307W, strain GAS1, hits give low values.
[18] abbreviates: S. cerevisiae deletion strains, locus YNL153C, strain GIM3, hits give low values.
Where [19] appears, read: S. cerevisiae deletion strains, locus YBR229C, strain ROT2, hits give low values.
[20] abbreviates: S. cerevisiae deletion strains, locus YDL101C, strain DUN1, hits give low values.
Setting [21] is: S. cerevisiae deletion strains, locus YDL134C, strain PPH21, hits give low values.
Where [22] appears, read: S. cerevisiae deletion strains, locus YEL061C, strain CIN8, hits give low values.
Setting [23] is: S. cerevisiae deletion strains, locus YGR078C, strain PAC10, hits give low values.
Setting [24] is: S. cerevisiae deletion strains, locus YHR030C, strain SLT2, hits give low values.
Setting [25] is: S. cerevisiae deletion strains, locus YHR087W, strain rtc3, hits give low values.
Setting [26] is: S. cerevisiae deletion strains, locus YJR043C, strain POL32, hits give low values.
[27] abbreviates: S. cerevisiae deletion strains, locus YLR039C, strain RIC1, hits give low values.
The mark [28] stands for this setting: S. cerevisiae deletion strains, locus YLR058C, strain SHM2 (second series), hits give low values.
[29] abbreviates: S. cerevisiae deletion strains, locus YLR085C, strain ARP6, hits give low values.
[30] abbreviates: S. cerevisiae deletion strains, locus YLR262C, strain YPT6, hits give low values.
Setting [31] is: S. cerevisiae deletion strains, locus YML094W, strain GIM5, hits give low values.
The mark [32] stands for this setting: S. cerevisiae deletion strains, locus YMR219W, strain ESC1, hits give low values.
Where [33] appears, read: S. cerevisiae deletion strains, locus YNL298W, strain CLA4 (second series), hits give low values.
[34] abbreviates: S. cerevisiae deletion strains, locus YNR030W, strain Alg12, hits give low values.
[35] abbreviates: S. cerevisiae deletion strains, locus YOL006C, strain TOP1, hits give low values.
[36] abbreviates: S. cerevisiae deletion strains, locus YPR135W, strain CTF4, hits give low values.

Structures are written as SMILES. About 2,000 (36%) of roughly 5,500 compounds were called active. Roughly 18% stayed inconclusive and do not appear here. This is one part of the list. A number with no mark means an inactive call. Rule as the data show it: active = normalized growth mostly below about 0.91 (no sharp cut-off); inconclusive = no clear call, values can overlap the other calls; inactive = mostly above about 0.92.

For `O=C(OCCN1CCOCC1)C1(c2ccccc2)CCCCC1`, the normalized growth runs as follows: under setting [1], 1.07; under setting [2], 1.01; under setting [3], 1; under setting [4], 1.01; under setting [5], 1; under setting [6], 1.01. Besides, the normalized growth by setting is: under setting [7], 1.01; under setting [8], 0.999; under setting [9], 0.996; under setting [10], 1.01; under setting [11], 1; under setting [12], 1.02. Besides, the normalized growth under setting [13] is 0.999.

For the compound `O=C(c1ccc2c(c1)OCCO2)N1CCCCC1`, the normalized growth is 0.989 under setting [2]; 0.991 under setting [3]; 1.01 under setting [4]; 1.06 under setting [5]; 0.986 under setting [6]; 1.01 under setting [14]. Besides, the normalized growth is, setting by setting: under setting [15], 1.03; under setting [16], 1; under setting [17], 1.01; under setting [18], 0.98; under setting [7], 0.992; under setting [8], 0.976. The normalized growth reads like this: under setting [9], 1; under setting [10], 1.02; under setting [11], 0.993.

`O=C(CCN1CCOCC1)c1ccc2c(c1)OCCO2`: the normalized growth under setting [1] was 0.979; the normalized growth under setting [19] was 0.982; the normalized growth (S. cerevisiae deletion strains, locus YCL061C, strain MRC1, hits give low values) is 1.01; the normalized growth under setting [20] is 1.01; the normalized growth under setting [21] is 0.836 (active); the normalized growth under setting [4] is 1.01. Moreover, the normalized growth was 0.694 (active) under setting [22]; 0.987 under setting [23]; 0.51 (active) under setting [24]; 0.988 under setting [25]; 0.996 under setting [26]; 1.01 under setting [15]. Besides, the normalized growth runs as follows: under setting [27], 0.637 (active); under setting [28], 0.989; under setting [29], 0.259 (active); under setting [30], 0.703 (active); under setting [31], 0.802 (active); under setting [32], 0.99. The normalized growth is, setting by setting: under setting [16], 1; under setting [18], 1.03; under setting [33], 0.852; under setting [10], 0.968; under setting [34], 0.787 (active); under setting [35], 0.708 (active). The normalized growth is, setting by setting: under setting [12], 0.982; under setting [13], 0.769 (active); under setting [36], 0.737.

For `CCNS(=O)(=O)c1cc(Cl)sc1Cl`, the normalized growth is 0.992 under setting [1]; 1.02 under setting [19]; 0.99 under setting [20]; 1.01 under setting [21]; 0.947 under setting [4]; 0.995 under setting [22]. Moreover, the normalized growth runs as follows: under setting [23], 1; under setting [14], 0.994; under setting [24], 1.05; under setting [25], 1; under setting [26], 1.01; under setting [15], 1.01. The normalized growth (S. cerevisiae deletion strains, locus YKL190W, strain CNB1, hits give low values) was 1; the normalized growth under setting [27] is 0.989; the normalized growth under setting [28] was 1.04; the normalized growth under setting [29] was 0.983; the normalized growth under setting [30] was 0.985; the normalized growth under setting [31] is 1.01. Also, the normalized growth runs as follows: under setting [32], 0.994; under setting [16], 1.01; under setting [17], 0.976; under setting [18], 1.01; under setting [33], 1.05; under setting [10], 0.992. The normalized growth was 1.01 under setting [34]; 1.02 under setting [35]; 1.12 under setting [12]; 1.01 under setting [13]; 1.13 under setting [36]; 0.998 (S. cerevisiae strains, strain wild type, hits give low values).
